Hits are enriched below; roughly 2.7% of the tested compounds scored in any of these assays.
S2 tox = cell viability loss in ATXN counter-screen. S2 cells (HEK-293 line with an ATXN2-luciferase reporter) viability, CellTiter-Fluor protease fluorescence, 24 h. Potency, µM (highest dose often 56.7 µM), usual class: cytotoxic. 400,000 tested, 0.49% active; note: nearly all actives have a fitted effect of over 40% in size
ATXN2 expr inh = reduces ATXN2 reporter expression in HEK-293 cells. HEK-293 ATXN2-luciferase reporter, luminescence, 24 h. Potency, µM (series often up to 57 µM), for inactives: at the top dose activity change, negative = inhibition, hits mostly inhibitors. 360,000 tested, 0.72% active. AID 1745845; note: % is set by controls: 0 for no effect and ±100 for the full control effect; nearly all actives have a fitted effect of over 55% in size
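ATXN2-luciferase reporter cells (luciferase flanked by upstream and downstream ATXN2 gene portions) were treated 24 h at 37 °C with compounds at up to 57 uM. SteadyGlo luminescence gave expression; GF-AFC fluorescence gave viability.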
TGFb SMAD3 inh = inhibitors of TGF-b signaling; HepG2 CAGA-GFP TGF-b/SMAD3 reporter, GFP fluorescence, 18 h; TGF-beta stimulated, 500 pg/mL final; AID 588855; Potency, µM (doses to about 46.1 µM), for inactives: top-dose activity, negative = inhibition, most hits filed as inhibitors; 410,000 tested, 1.2% active; note: % is set by controls: 0 for no effect and ±100 for the full control effect; nearly all actives have a fitted effect of over 65% in size
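Per well, imaged GFP fluorescence of HEPG2 CAGA-GFP cells gives the signal; cells get compound, then TGF-beta (500 pg/mL final), 18 h at 37 degrees C; %Activity versus -TGF-beta and +DMSO controls.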
HepG2 tox = counter-screen for TGF-b inhibitors: cytotoxicity in HepG2 cells; HepG2 CAGA-GFP viability, ATP luminescence, 18 h; Potency, µM (series often up to 46.1 µM), without a hit: top-dose activity change, negative = cytotoxicity, hits mostly cytotoxic; 410,000 tested, 0.76% active
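CellTiter-Glo luminescence gave cytotoxicity after 18 hours at 37 degrees C. The cells were HepG2 CAGA-GFP in 1% FBS DMEM, stimulated with 500 pg/mL TGF-beta after compound addition. %Activity was normalised to no-cell wells (complete cell-killing) and DMSO (no toxicity), and curves were fitted and classified.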
ALOX12 inh = blocks human arachidonate 12S-lipoxygenase; P18054; purified 12hLO, xylenol orange hydroperoxide absorbance; Potency, µM (titrated, usually from 108 µM), without a hit: top-dose activity change, negative = inhibition, hits mostly inhibitors; 580,000 tested, 1.1% active; note: % is set by controls: 0 for no effect and ±100 for the full control effect
Target sequence (P18054 whole entry, looked up): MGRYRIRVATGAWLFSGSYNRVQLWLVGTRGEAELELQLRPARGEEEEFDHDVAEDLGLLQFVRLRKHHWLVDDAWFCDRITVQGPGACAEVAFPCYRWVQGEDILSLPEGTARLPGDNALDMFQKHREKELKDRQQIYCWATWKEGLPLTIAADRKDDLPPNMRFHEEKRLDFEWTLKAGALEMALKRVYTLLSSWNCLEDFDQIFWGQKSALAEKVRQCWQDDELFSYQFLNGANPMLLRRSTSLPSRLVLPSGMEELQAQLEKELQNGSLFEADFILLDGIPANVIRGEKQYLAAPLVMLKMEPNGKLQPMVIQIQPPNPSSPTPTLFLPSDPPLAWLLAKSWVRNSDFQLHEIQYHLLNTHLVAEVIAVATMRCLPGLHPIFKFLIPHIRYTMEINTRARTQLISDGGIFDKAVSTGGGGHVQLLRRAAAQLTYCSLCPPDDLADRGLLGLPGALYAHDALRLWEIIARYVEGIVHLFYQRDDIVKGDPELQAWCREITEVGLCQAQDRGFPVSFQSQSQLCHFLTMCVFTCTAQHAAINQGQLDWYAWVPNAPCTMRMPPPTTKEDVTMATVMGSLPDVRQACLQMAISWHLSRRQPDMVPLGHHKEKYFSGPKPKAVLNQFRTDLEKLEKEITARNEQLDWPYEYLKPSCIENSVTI
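Purified human 12hLO at 150 nM in 25 mM Hepes, 0.01% Triton X-100, pH 7.0, preincubated 15 min at room temperature with compound. Reaction started with 40 uM arachidonic acid, 30 min at room temperature. Hydroperoxide measured by Fe-xylenol orange, 573/405 nm absorbance ratio.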
An asterisk follows results filed as active; i = inactive; ? = inconclusive; . = no result shown; ! = a repeat was not active; [ ] = remark or other dose. Calls come from the whole dose curve; as a rule, active = well fitted curve in the direction sought with a large enough effect; inconclusive = small, poorly fitted or top-dose-only effect, or another doubt; inactive = no such curve, though single readings can be large; an effect the other way counts as inactive or inconclusive. Potency is the fitted concentration of half-maximal effect.

SMILES	S2 tox	ATXN2 expr inh	TGFb SMAD3 inh	HepG2 tox	ALOX12 inh
O=C(CCc1ccccc1)NC1(Cc2ccccc2)CCN(CCCc2ccccc2)C1=O (centres undefined)	?	?	13µM*	-23%	3%
CC(C)=NNC(=O)C(C)Sc1ccccc1 (centres undefined)	.	.	.	.	0%
Cc1c(C(=O)N(Cc2ccco2)C2CC2)[nH]c2c1C(=O)CC(C)(C)C2	.	.	.	.	-58%
O=C(NC(=S)Nc1cccc(NC(=O)c2ccccc2)c1)c1cccc([N+](=O)[O-])c1	i	-10%	-13%	-26%	28µM*
O=c1cc(N2CCOCC2)oc2c(-c3cccc(F)c3)nccc12	.	.	.	.	1%[176 µM]
O=C(NCc1ccc(F)cc1)c1n[nH]c(=O)c2ccccc12	.	.	.	.	-54%
C=CCN(CC=C)C(=S)NC(=O)c1ccc(OC)cc1	i	-23%	-2%	-26%	-17%
Cc1[nH]nc2nc(SCC(=O)NCCC3=CCCCC3)n(-c3ccc(Br)cc3)c(=N)c12	?	.	16µM*	-137%	-16%
O=c1c2ccccc2sn1-c1ccc(S(=O)(=O)N2CCCC2)cc1	i	30%	-7%	-12%	-78%
CC1=NN(c2nc3ccccc3[nH]2)C(=O)/C1=C/N(C)C	i	?	8%	1.6µM*	.
CC1CCN(C(=O)C2CCN(c3nc4ccccc4nc3OC(C)C)CC2)CC1	.	.	.	.	-9%
CCCCCNC(=O)C(c1ccnc2ccccc12)n1c(=O)c(-c2ccccc2)nc2ccccc21 (centres undefined)	.	.	.	.	0%
O=C(CCSc1nc2ccccc2s1)N/N=C/c1c(O)ccc2ccccc12	i	3.2µM*	-12%	1%	-18%
CCCC(=O)N1CCN(c2ccc(NC(=O)c3cc4ccccc4o3)cc2Cl)CC1	18µM*	14µM*	-12%	-9%	120%
CCOC(=O)c1c(NC(=O)CN2CCN(S(=O)(=O)c3cc(Cl)ccc3Cl)CC2)sc(C(=O)N(C)C)c1C	?	-34%	10µM*	-1%	-20%
CCOc1ccc(/C=N/N=C/c2ccc(OCC)cc2)cc1	.	.	.	.	-18%
O=C(O)C1CCCN1S(=O)(=O)c1ccc(Br)s1 (centres undefined) (tested in a mixture with another compound)	i	-1%	6%	-26%	-4%[57.4 µM]
CCCCCc1cc(=O)oc2c(C(CCN3CCCCC3)c3ccc4c(c3)OCO4)c(OC)cc(OC)c12 (centres undefined)	18µM*	32µM*	18µM*	-93%	-9%
CCOc1cccc(C(=O)NC(=S)Nc2ccc3c(c2)OCCO3)c1	?	17%	26%	31%	16µM*
O=C(CN1CCN(c2cnn(-c3ccccc3)c(=O)c2Cl)CC1)Nc1ccc2ccccc2c1	.	.	.	.	-32%
COc1ccc(CNc2ncc(-c3ccc(F)cc3)n2C)c2ccccc12	i	2µM*	?	-43%	?
COc1ccc(NC(=O)CSc2nc3ccccc3nc2N2CCOCC2)c(OC)c1	4.5µM*!	-21%	-14%	-20%	-3%
Oc1ccccc1C1SC(c2ccccc2O)SC(c2ccccc2O)S1 (centres undefined)	.	20µM*	?	22µM*	?
O=C1CC(c2cc(Br)ccc2F)c2cc3c(cc2N1)CCC3 (centres undefined)	4.5µM*	?	-4%	4%	5%
CC/C(=N/NC(=O)C1CC1(c1ccc(C)cc1)c1ccc(C)cc1)c1ccccc1 (centres undefined)	.	.	.	.	19%
SMILES	S2 tox	ATXN2 expr inh	TGFb SMAD3 inh	HepG2 tox	ALOX12 inh
Fc1c(F)c(C(F)(F)F)c(F)c(F)c1N/N=C/c1ccc(Cl)cc1Cl	.	.	.	.	4%
COC(=O)CC(NC(=O)c1ccc(C#N)cc1)c1ccc(C)cc1 (centres undefined)	.	.	.	.	-3%
O=S1(=O)C[C@H](N2CCN(c3ccccc3F)CC2)[C@@H](S(=O)(=O)c2ccccc2)C1	.	.	.	.	-35%
COc1ccc(C(=O)NC(=S)N(Cc2ccccc2)Cc2ccccc2)cc1	i	-37%	?	-24%	35µM*
COc1cc(C2NC(=S)NC(c3ccccc3)=C2C(C)=O)ccc1O (centres undefined)	i	.	23%	25%	-21%
O=C1Cc2cc(CCN3CCN(c4nsc5ccccc45)CC3)c(Cl)cc2N1	35µM*	?	.	.	-47%[57.4 µM]
O=C(Cc1csc2ccccc12)NCC1CC1	i	12%	19%	22%	?
NC(=O)c1ccc(N=Cc2ccc([N+](=O)[O-])s2)cc1	?	?	-20%	-92%	-15%
Cc1ccc(Cl)cc1-n1ncc2c(NC3CCCC3)ncnc21	.	.	.	.	-55%
c1ccc(CNc2nc(-c3ccccn3)nc3ccccc23)cc1	i	?	0%	-9%	0%
COc1ccc(CN2[C@@H](CC(C)=O)c3ccc(/C=C/C(C)=O)cc3S2(=O)=O)cc1	?	?	?	11µM*!	0%
COc1ccc(-c2cc3nccn3c(Nc3ncccc3C(N)=O)n2)cc1OC	.	?	.	.	1.4µM*
Cc1cc(-c2nc(C)c(-c3nnc(SCC(=O)Nc4cc(Cl)cc(Cl)c4)n3C)s2)no1	i	-13%	7%	-167%	106%
CC1CCN(C(=O)c2[nH]cnc2C(=O)N[C@@H](C)C(=O)OCc2ccccc2)CC1	i	-36%	11µM*	-35%	-17%
O=C(CNC(=O)c1ccccc1Cl)N/N=C/c1ccc([N+](=O)[O-])s1	i	-30%[11.3 µM]	13µM*	10µM*	-1%
O=C(O)C1(c2cccc(Br)c2)CCOCC1	.	.	.	.	-2%
c1ccc(OCCCN2CCC(c3nc4ccccc4s3)CC2)cc1	.	.	.	.	0.71µM*
CC(C)(C)OC(=O)N1CCCC1C(=O)NCc1ccccc1Cl (centres undefined)	.	.	.	.	10%
O=C(Nc1ccc2nc(SCc3cccc4ccccc34)sc2c1)c1ccc(Cl)cc1	.	.	.	.	28µM*
CCC(=O)Nc1sc(Cc2ccccc2)c(C)c1C(N)=O	i	-15%[11.3 µM]	14%	-15%	-24%
O=C(CC[C@@H]1CNC(=O)[C@@H]2C[C@H](NC(=O)Nc3cccc(Cl)c3)CN12)NCc1cccnc1	.	.	.	.	45µM*
CC(C)c1ccc(Cc2cnc(NC(=O)C3=Cc4ccccc4OC3)s2)cc1	.	.	.	.	12%
Cc1ccc(C(=O)NC(=S)NCc2ccccc2)cc1	i	.	?	-13%	10µM*
Cc1ccc(C)c(/C=C/C(=O)c2ccccc(=O)c2O)c1	?	18µM*	?	-70%	20µM*
N#Cc1c(N)n[nH]c1-c1cc2c([nH]1)CCCC2	i	8%	0%	-2%	-22%

Screens: PubChem BioAssay, National Center for Advancing Translational Sciences (NCATS)
